Assay outcomes from PubChem BioAssay.
The list is not random: actives were taken first. Their share in the collection is about 1.7%.
PfHsp40 yeast: rescue of yeast from PfHsp40 toxicity, primary screen, S. cerevisiae, ATP luminescence. growth rescue, % at 12.5 µM. S. cerevisiae expressing PfHsp40, growth rescue. AID 504582, 2011. actives 0.68% (n = 340,000); in the data active = growth rescue above about 28%, passing the limit was not always enough;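 note: yeast W303a lacking pdr1 and pdr3 grown in galactose medium; growth measured after three days at 30 °C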
PriA SSB inh: inhibitors of Klebsiella pneumoniae PriA binding to SSB C-terminal tail, primary screen, biochemical, AlphaScreen; inhibition, % at 33 µM; AID 1272365, 2023; actives 0.6% (n = 430,000); PriA–SSB C-terminal tail interaction (Klebsiella pneumoniae); AlphaScreen SSBct-PriA binding, biotinylated peptide; in the data active = inhibition mostly above about 37%, no sharp cut-off; inactive = mostly below about 20%;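 note: plate controls were negative control peptide for no effect and reference peptide for full effect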
PrP 5UTR inh: inhibition of PrP 5' UTR reporter expression | AID 488862, 2010 | inhibition, % (test concentration not listed) | cell-based PrP 5' UTR mRNA reporter, plate reader | actives 0.35% (n = 340,000); in the data active = inhibition above about 52%; note: 0 = median of the neutral control wells
Y pestis TopoI: Yersinia pestis topoisomerase I inhibitors, primary screen, biochemical, cleavage product accumulation, plate reader, single point. DNA topoisomerase I (Yersinia pestis CO92). Y. pestis Topo-I cleavage product accumulation. activity, % at 10 µM. actives 0.064% (n = 360,000); in the data active = activity above about 50%, passing the limit was not always enough
PrPC surface inh: inhibitors of human cell surface prion protein PrPC, primary screen, cell-based, TR-FRET. actives 0.43% (n = 370,000). Major prion protein (Homo sapiens), P04156. TR-FRET read-out. inhibition, % at 13.8 µM; in the data active = inhibition above about 24%; note: 0% = median of the test wells and 100% = reference compound wells
BJeLR viability: MLPCN primary cell-based screen for lethality selective to Ras in HRASV12 cells; BJeLR (HRASV12) viability, CellTiter-Glo ATP luminescence, 48 h; inhibition, % (no concentration beside the values); actives 0.17% (n = 300,000); AID 1554, 2009; in the data active = inhibition above about 50%
* marks the source's active call; other numbers are inactive results; ! = not confirmed by another sample.

How did Cc1nc(-c2ccccn2)nc(N(C)c2ccccc2)c1Cl do in these assays?
PfHsp40 yeast: 180*; PriA SSB inh: -3; PrP 5UTR inh: -15; Y pestis TopoI: 15; PrPC surface inh: 9; BJeLR viability: -1

Results for O=C(Cc1ccsc1)NNC(=O)c1ccccc1O ?
PfHsp40 yeast: 171*; PriA SSB inh: 0; PrP 5UTR inh: -5; Y pestis TopoI: 1; PrPC surface inh: -2; BJeLR viability: 13

How did CSCCC(NC(N)=O)C(=O)NCc1ccc(Cl)cc1 (stereo not drawn) do in these assays?
PfHsp40 yeast: 80*; PriA SSB inh: -5; PrP 5UTR inh: -23; Y pestis TopoI: 9; PrPC surface inh: 2; BJeLR viability: 10

What do the screens show for `CCCN1CCCc2cc(CCNS(=O)(=O)c3ccc(OCC)c(F)c3)ccc21`?
PriA SSB inh: 39*

What do the screens show for `O=C(c1cc(C2CC2)on1)N1CCC(Oc2ccc(C(F)(F)F)cn2)CC1`?
PriA SSB inh: -9

How did O=C(Cn1c(=O)oc2cc(S(=O)(=O)N3CCCC3)ccc21)NC1CCCCC1 do in these assays?
PfHsp40 yeast: 2; PriA SSB inh: -13; PrP 5UTR inh: 6; Y pestis TopoI: 0; PrPC surface inh: -2; BJeLR viability: 2

How did CC(C)(C)NC(=O)N1CCC(CNC(=O)CCc2cccc(Cl)c2)CC1 do in these assays?
PriA SSB inh: 4

What do the screens show for `Cc1ccc(N2CCC(C(=O)NCc3csc(-c4ccccc4)n3)CC2)nn1`?
PriA SSB inh: -12

How did Cc1cc(Cl)cc(Cl)c1OCC(=O)Nc1cccc(-c2nc3ncccc3o2)c1C do in these assays?
PriA SSB inh: -8

What do the screens show for `Cc1ccc(C(C)C)c(OC(=O)CS(=O)c2ccc(S(C)(=O)=O)cc2[N+](=O)[O-])c1` (stereo not drawn)?
PriA SSB inh: -7

How did CCCOc1ccc(S(=O)(=O)n2cc(F)c(=O)[nH]c2=O)cc1 do in these assays?
PfHsp40 yeast: 162*; PriA SSB inh: 7; PrP 5UTR inh: -28; Y pestis TopoI: 1; PrPC surface inh: -4; BJeLR viability: -6

Results for Cc1cc2nc(N3CCOCC3)sc2cc1C ?
PriA SSB inh: -5

What do the screens show for `O=C(NC(=S)N1CCCc2ccccc21)c1ccccc1`?
PfHsp40 yeast: 0; PriA SSB inh: 42*!; PrP 5UTR inh: -48; Y pestis TopoI: 4; PrPC surface inh: -2; BJeLR viability: 1

How did Clc1ccc(-c2n[nH]c3c2CCC3)cc1Cl do in these assays?
PfHsp40 yeast: 241*; PriA SSB inh: -10; PrP 5UTR inh: -11; Y pestis TopoI: 22; PrPC surface inh: 3; BJeLR viability: 1

What do the screens show for `COc1ccccc1CC(N)=NOC(=O)COc1ccc(C)cc1C`?
PriA SSB inh: -112

What do the screens show for `CCCN1CCCc2cc(CCNS(=O)(=O)c3ccc(Cl)s3)ccc21`?
PriA SSB inh: active!

How did O=c1ccc(-c2n[nH]c(=S)n2-c2ccc(F)c(Cl)c2)n[nH]1 do in these assays?
PfHsp40 yeast: 52*; PriA SSB inh: -13; PrP 5UTR inh: -3; Y pestis TopoI: 2; PrPC surface inh: -2; BJeLR viability: -2

What do the screens show for `Cc1ccc(-c2ccc(=O)n(CCCNC(=O)Nc3ccc4c(c3)OCCO4)n2)cc1`?
PriA SSB inh: -9

How did CNC(=O)c1c(NC(=O)CS(=O)(=O)c2ccccc2)sc(C)c1C do in these assays?
PfHsp40 yeast: 51*; PriA SSB inh: -20; PrP 5UTR inh: -19; Y pestis TopoI: 11; PrPC surface inh: -1; BJeLR viability: 7

How did O=C(O)C1CCCCC1C(=O)Nc1ccc(S(=O)(=O)N2CCCC2)cc1 (stereo not drawn) do in these assays?
PfHsp40 yeast: 116*; PriA SSB inh: -15; PrP 5UTR inh: -9; Y pestis TopoI: 4; PrPC surface inh: 4; BJeLR viability: -11

Results for Cn1c(N)c(C(C[N+](=O)[O-])c2c(F)cccc2Cl)c(=O)n(C)c1=O (stereo not drawn) ?
PfHsp40 yeast: -1; PriA SSB inh: 0; PrP 5UTR inh: -11; Y pestis TopoI: -9; PrPC surface inh: 1; BJeLR viability: 5

What do the screens show for `O[C@@H](c1cc(C(F)(F)F)nc2c(C(F)(F)F)cccc12)[C@H]1CCCCN1`?
PfHsp40 yeast: 2; PriA SSB inh: -6; PrP 5UTR inh: -12; Y pestis TopoI: -15; PrPC surface inh: 4; BJeLR viability: 8

What do the screens show for `CCCN1CCCc2cc(CCNC(=O)c3cccc(F)c3)ccc21`?
PriA SSB inh: 41*

What do the screens show for `CCSc1ccccc1C(=O)Nc1cc(-c2cccs2)nn1-c1nc(C)c(C)c(=O)[nH]1`?
PriA SSB inh: -9

Results for Cc1ccc(C(=O)Nc2nc(-c3ccccn3)cs2)s1 ?
PfHsp40 yeast: 59*; PriA SSB inh: 47*; PrP 5UTR inh: 10; Y pestis TopoI: -13; PrPC surface inh: 20

How did Cc1nc(SC(C)C(=O)Nc2cccc(C(F)(F)F)c2)c2c(C)c(C(=O)O)sc2n1 (stereo not drawn) do in these assays?
PfHsp40 yeast: 49*; PriA SSB inh: -11; PrP 5UTR inh: -9; Y pestis TopoI: -2; PrPC surface inh: -3; BJeLR viability: -16

Results for CN(C)c1ccc(C=C2C(=O)NC(=S)NC2=O)cc1 ?
PfHsp40 yeast: -1; PriA SSB inh: -5; PrP 5UTR inh: -9; Y pestis TopoI: 6; PrPC surface inh: -6

What do the screens show for `COc1ccc(N2CCN(c3ncnc4scc(-c5ccc(C)cc5)c34)CC2)cc1`?
PfHsp40 yeast: 4; PriA SSB inh: 19; PrP 5UTR inh: -1; Y pestis TopoI: 36; PrPC surface inh: 6; BJeLR viability: -9

What do the screens show for `COC(=O)CS[C@H]1CCN(C(=O)CCS(=O)(=O)c2ccccc2)C1`?
PriA SSB inh: 1

What do the screens show for `COCCCn1c(NS(=O)(=O)c2ccccc2)c(S(=O)(=O)c2ccc(C)cc2)c2nc3ccccc3nc21`?
PriA SSB inh: 72*
